The list is not random: actives were taken first. Their share in the collection is about 21%.
IL1B secr inh – qHTS for Inhibitors of Inflammasome Signaling: IL-1-beta AlphaLISA Primary Screen; activity change, % at 57.5 µM; AID 743279, 2014; THP-1 LPS/ATP IL-1B secretion, AlphaLISA, 16 h; active compounds read low; actives 4.7% (n = 360,000); in the data active = activity change below about -50%; inconclusive = mostly about -30% to -49%
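THP-1 cells pretreated 1 hr with compounds (up to 57.5 uM final), then stimulated with LPS (250 ng/mL final) plus ATP (1.25 mM final); secreted IL-1B measured by AlphaLISA after 16 hr, decreased signal indicating inhibition.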
ELG1 DNA repair – qHTS screen for small molecules that inhibit ELG1-dependent DNA repair in human embryonic kidney (HEK293T) cells expressing luciferase-tagged ELG1. HEK293T ELG1-luciferase reporter, luminescence, 16 h; DNA damage induced by 5-fluorouridine. actives 2.3% (n = 330,000). AID 504467, 2011. Potency, µM (top dose mostly 46.1 µM), for the others: at the highest dose activity change, negative = inhibition, hits mostly inhibitors; note: potency is the fitted concentration of half-maximal effect; nearly all actives have a fitted effect of over 55% in size
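Overnight (16 hr) co-exposure of 2,000 cells/well to 5-fluorouridine and compound at 37 °C preceded detection. Luciferase was quantified via ONE-Glo luminescence; loss of signal denotes inhibition.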
TDP1 cell CPT – qHTS for Inhibitors of human tyrosyl-DNA phosphodiesterase 1 (TDP1): qHTS in cells in presence of CPT. chicken DT40 Tdp1-/-;hTDP1 cells + 20 nM CPT, ATP luminescence, 48 h. Potency, µM (titrated, usually from 46.2 µM), for the others: at the highest dose activity change, negative = growth inhibition, usual class: inhibitors. actives 12% (n = 420,000). AID 686979, 2013; note: potency is the fitted concentration of half-maximal effect; nearly all actives have a fitted effect of over 55% in size
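Chicken DT40 Tdp1-/- cells stably complemented with human TDP1 were seeded at 400 cells/well in medium containing 20 nM camptothecin, exposed to pin-transferred compounds, and grown at 37 °C for at least 48 hr. Viability was read as ATP luminescence.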
TDP1 cell noCPT – qHTS for Inhibitors of human tyrosyl-DNA phosphodiesterase 1 (TDP1): qHTS in cells in absence of CPT | DT40 Tdp1-/- hTDP1 cells, no CPT, ATP luminescence, 48 h | Potency, µM (top dose mostly 46.2 µM), inactives show top-dose activity change, negative = growth inhibition, hits mostly inhibitors | actives 15% (n = 420,000) | AID 686978, 2013; note: potency is the fitted concentration of half-maximal effect; nearly all actives have a fitted effect of over 55% in size
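No-CPT arm: Tdp1-/-;hTDP1 DT40 cells (400/well) plus compounds, incubated ≥48 hr at 37 °C. Readout CellTiter-Glo luminescence.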
Gal4-VP16 FLuc – VP16 counterscreen qHTS for inhibitors of ROR gamma transcriptional activity. Drosophila S2 Gal4-VP16 UAS-luciferase, luminescence, 20 h. Potency, µM (series often up to 53.6 µM), inactives show at the top dose activity, negative = inhibition, hits mostly inhibitors. actives 3.5% (n = 310,000);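 note: Gal4-VP16 expression switched on by copper sulfate through the metallothionein promoter; potency is the fitted concentration of half-maximal effect; nearly all actives have a fitted effect of over 50% in size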
RORg inh – qHTS for inhibitors of ROR gamma transcriptional activity; Nuclear receptor ROR-gamma (Mus musculus), P51450; Drosophila S2 Gal4-RORgamma UAS-luciferase reporter, 20 h; Potency, µM (top dose mostly 53.6 µM), inactives show top-dose activity change, negative = inhibition, most hits filed as inhibitors; actives 5.4% (n = 310,000); AID 2551, 2010; note: potency is the fitted concentration of half-maximal effect; nearly all actives have a fitted effect of over 60% in size
Target sequence (P51450 whole entry, looked up, the tested form may be a part): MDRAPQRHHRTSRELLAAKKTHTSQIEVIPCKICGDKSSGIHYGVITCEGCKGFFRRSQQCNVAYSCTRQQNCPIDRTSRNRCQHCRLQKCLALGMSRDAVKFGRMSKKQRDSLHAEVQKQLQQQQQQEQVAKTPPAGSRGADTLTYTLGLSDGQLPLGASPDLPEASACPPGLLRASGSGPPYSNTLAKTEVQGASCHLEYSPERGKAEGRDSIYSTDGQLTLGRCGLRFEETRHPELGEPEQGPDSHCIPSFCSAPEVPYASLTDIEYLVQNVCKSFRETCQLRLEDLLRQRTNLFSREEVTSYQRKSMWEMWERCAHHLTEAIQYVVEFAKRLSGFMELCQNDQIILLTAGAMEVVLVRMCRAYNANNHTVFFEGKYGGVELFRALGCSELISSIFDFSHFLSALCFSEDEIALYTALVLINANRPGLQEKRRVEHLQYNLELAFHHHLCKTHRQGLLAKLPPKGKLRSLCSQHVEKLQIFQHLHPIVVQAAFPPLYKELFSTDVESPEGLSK
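Schneider cells (Drosophila), stable Gal4 DBD–ROR gamma + UAS-luc; 1 hr cmpd preincubation; Cu2+ induction 700 uM final; 20 hr ambient; luminescence.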
Numbers without * were called inactive; ? = inconclusive; nt = no result shown; [ ] = another dose, or the depositor's remark. Unless noted, calls come from the whole dose curve; as a rule, active = well fitted curve in the direction sought with a large enough effect; inconclusive = small, poorly fitted or top-dose-only effect, or another doubt; inactive = no such curve, though single readings can be large; an effect the other way counts as inactive or inconclusive. % is set by controls: 0 for no effect and ±100 for the full control effect.

SMILES | IL1B secr inh | ELG1 DNA repair | TDP1 cell CPT | TDP1 cell noCPT | Gal4-VP16 FLuc | RORg inh
COc1ccccc1/C=C/c1nc(C#N)c(N(C)C)o1 | -7.9 | ? | ? | 16.4µM* | 26.0% | 18.8%
O=C(CN1CCN(Cc2ccc3c(c2)OCO3)CC1)Nc1ccc(F)cc1 | 0.4 | -21.6% | 2.4% | -0.6% | -11.1% | 24.1%
CC(C)Oc1cccc(C(=O)C2CCCN(Cc3cccn3-c3ccccn3)C2)c1 (centres undefined) | -91.6* | ? | ? | ? | 0.7% | -19.2%
O=S(=O)(NCCNCC=Cc1ccc(Br)cc1)c1cccc2cnccc12 | nt | nt | 10µM* | 14.1µM* | nt | nt
COc1ccc(/C(C)=N\NC(=O)CNC(=O)C(c2ccccc2)c2ccccc2)cc1OC | 51.4 | -10.5% | ? | -6.8% | ? | -16.6%
Cc1cc(C)cc(C(=O)NC(CC(N)=O)c2ccc(NCCN3CCCC3)c([N+](=O)[O-])c2)c1 (centres undefined) | 2.7 | 22.7% | -2.4% | -22.3% | -1.0% | 0.5%
O=C(Nc1cn(-c2ccccc2)nc1-c1ccc(F)cc1)c1ccccc1 | 10.5 | ? | 20.6µM* | 18.4µM* | 2.7% | 1.7%
CC1CCC(C(=O)O)NC1c1ccc(C#CCN(C)C)cc1 (centres undefined) | nt | nt | nt | nt | 8.7%[10 µM] | -18.7%[10 µM]
CCN(CC)c1ccc(/C=N/N=C(c2ccccc2)c2ccccc2)c(O)c1 | -23.2 | -8.1% | ? | 20.6µM* | 20µM* | ?
Cc1oc(-c2ccccc2NC(=O)c2ccccc2)nc1CNC(=O)c1c(-c2ccccc2)noc1C | nt | nt | 0.0%[9.04 µM] | -11.8% | nt | nt
CC(Sc1nc2cc([N+](=O)[O-])ccc2n1-c1ccc(F)cc1)C(=O)NCc1ccc2c(c1)OCO2 (centres undefined) | -29.7 | ? | 16.4µM* | 14.6µM* | ? | 22.5%[10 µM]
COc1ccc(OC)c(C(=O)CN2CCN(S(=O)(=O)c3ccc(Br)cc3)CC2)c1 | -11.9 | -18.8% | -11.5% | -18.1% | ? | ?
COc1ccc(OCC(=O)Nc2ccc(-c3nc4cc(C)cc(C)c4o3)cc2)cc1 | nt | nt | -21.7% | -21.7% | nt | nt
CSc1cccc(NC(=O)C2CCCN(c3ncnc4c3nc3n4CCCCC3)C2)c1 (centres undefined) | 6.5 | ? | ? | 14.6µM* | 7.7% | 29.3%
COc1ccc(/C=N/NC(=O)c2cc(-c3ccccc3)nc3ccccc23)c(C(=O)O)c1OC | 0.8 | 14.0% | -15.5% | -23.2% | -1.5% | -12.5%
COc1ccc(S(=O)(=O)N(CC(=O)NCc2ccncc2)Cc2ccccc2)cc1 | 10.6 | -10.0% | ? | 11.6µM* | -10.3% | -26.0%
Cc1cc(C)cc(NC(=O)CCCn2c3ccccc3c(=O)c3ccccc32)c1 | nt | nt | ? | 23.1µM* | nt | nt
O=C(Nc1ccccc1)OCCOc1ccccc1Br | -10.6 | ? | ? | 4.3% | 29.9% | 31.7%
CC(=O)Nc1ccc2nc(SCCOc3ccc(C)cc3)sc2c1 | nt | nt | -19.3% | ? | nt | nt
COc1ccccc1C(=O)Nc1ccc(S(=O)(=O)Nc2ncccn2)cc1 | nt | nt | -7.3% | 0.0% | nt | nt
O=C(Nc1cccc(C(=O)O)c1)/C(=C/c1ccc([N+](=O)[O-])cc1)NC(=O)c1ccccc1 | -15.4 | 1.5% | -5.1% | -7.1% | 4.6% | 1.7%
CC(=O)c1ccc(NC(=O)C2CCN(c3nnc(C)c4c(C)n(-c5ccccc5)nc34)CC2)cc1 | nt | nt | 14.6µM* | 20.6µM* | nt | nt
COC(=O)N/N=C/c1cn(CCCOc2ccccc2)c2ccccc12 | -22.3 | 16.4µM* | 25.9µM* | ? | -19.3% | 17.3%
CCC(=O)n1nc(NCc2ccccc2OC)nc1NCc1ccccc1OC | -11.5 | ? | ? | ? | 16.1% | -20.4%
COc1ccc2c(c1)OC(C)CN(CC(=O)NCc1cn[nH]c1-c1ccc(F)cc1)C2 (centres undefined) | nt | nt | -1.5%[9.04 µM] | -18.6% | nt | nt
SMILES | IL1B secr inh | ELG1 DNA repair | TDP1 cell CPT | TDP1 cell noCPT | Gal4-VP16 FLuc | RORg inh
COc1cccc(N2CC(O)Cn3c2nc2c3c(=O)[nH]c(=O)n2C)c1 (centres undefined) | 6.1 | -6.0% | -17.5% | -2.1% | -1.7% | 22.2%
CCCCCCN(C(=O)CCCCCN1C(=O)NC(c2ccccc2-c2ccccc2)C(C(=O)OCc2ccccc2)=C1C)C(C(=O)NCCCC)c1ccc(OCC(=O)OC)c(C(=O)OC)c1 (centres undefined) | nt | nt | nt | nt | -7.4% | -1.5%
CCCN1CCC(=O)N(C(CSc2ccc(Br)cc2)CC(C)C)CC1 (centres undefined) | nt | nt | nt | nt | -8.0% | -2.3%
Cc1ccccc1C(=O)Nc1cc(-c2cc(C(C)(C)C)oc2C)nn1C | -59.1* | ? | ? | ? | 6.0% | 43.5%
Cc1ccccc1N(CC(=O)NCC1CCCO1)C(=O)CNS(=O)(=O)c1ccc(F)cc1 (centres undefined) | -12.0 | 4.8% | 1.3% | -10.7% | -2.3% | 5.5%
Cc1c(NC(=O)c2ccc(Br)s2)c(=O)n(-c2ccccc2)n1C | 10.3 | 13.8% | ? | -1.7% | 2.3% | 2.3%
COc1ccc(OCCn2cc(/C(N)=N/O)c3ccccc32)cc1 | -57.4* | 12.0% | -17.1% | ? | -16.9% | ?
Cc1nn(Cc2cccc(C(=O)NC34CC5CC(CC(C5)C3)C4)c2)c(C)c1Br | -25.2 | 23.1µM* | ? | ? | 3.1% | ?
CC1(C)OC(=O)C2=C(C[C@@H](CCOCc3ccccc3)O[C@H]2c2ccc(F)cc2)O1 | 6.6 | nt | ? | ? | nt | nt
Fc1ccccc1Cn1cc(C(=S)N2CCOCC2)c2ccccc21 | -25.0 | -18.3% | ? | 16.4µM* | 14.0% | ?
CCCC1OC23CCCCC2C(C#N)(C(=N)O3)C1(C#N)C#N (centres undefined) | ? | -4.4% | 7.31µM* | 16.4µM* | 5.5% | -17.5%
CCOc1ccc(-c2cc(-c3nc(-c4cc(OC)c(OC)c(OC)c4)no3)[nH]n2)cc1Cl | nt | nt | 5.8µM* | 3.26µM* | nt | nt
N#CC1=C(SCC(=O)Nc2ccccc2)NC(=O)CC1c1ccco1 (centres undefined) | -6.9 | nt | 7.31µM* | 18.4µM* | nt | nt
COc1ccc(C(=O)NCCc2ccccc2)cc1OC | -0.5 | ? | -10.4% | 9.2% | 25.7% | 15.1%
COc1ccc(NCc2ccc([N+](=O)[O-])s2)c(OC)c1 | -8.1 | -1.1% | 16.4µM* | ? | 11.2µM* | 12.1%
CCOC(=O)N1c2ccccc2Sc2ccccc21 | 8.4 | 0.4% | -11.0% | ? | 4.7% | 14.9%
Cc1cc2ncn(/N=C/c3ccc(-c4ccccc4)o3)c2cc1C | -3.8 | -4.6% | -8.7% | ? | 20µM* | 11.2µM*
O=C(NCc1ccco1)c1ccc2nc3sc4c(c3c(=O)n2c1)CCCC4 | nt | -2.6% | nt | nt | ? | 4.47µM*

Assay outcomes: PubChem, National Center for Advancing Translational Sciences (NCATS)
